RORgamma inh – qHTS for inhibitors of ROR gamma transcriptional activity; Nuclear receptor ROR-gamma (Mus musculus), P51450; Drosophila S2 Gal4-RORgamma UAS-luciferase reporter, 20 h; Potency, µM (highest dose often 53.6 µM), for the others: at the top dose activity change, negative = inhibition, usual class: inhibitors; AID 2551, 2010; hit rate 5.4% among 310,000; also: nearly all actives have a fitted effect of over 60% in size
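Drosophila S2 cells stably expressing Gal4-DBD/mouse RORγ fusion under metallothionein promoter plus UAS-luciferase; compound 1 h, then 700 uM CuSO4 induction for 20 h at ambient temperature; inhibition read as reduced luminescence.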
ALDH1A1 block – qHTS Assay for Inhibitors of Aldehyde Dehydrogenase 1 (ALDH1A1); Purified ALDH1A1, NADH fluorescence, propionaldehyde substrate; Aldehyde dehydrogenase 1A1 (Homo sapiens), P00352; AID 1030, 2008; Potency, µM (doses to about 75.3 µM), inactives show at the top dose activity, negative = inhibition, most hits filed as inhibitors; hit rate 7.3% among 220,000; active = well fitted inhibition curve with a large enough effect, not every such curve was filed as active; inconclusive = small, poorly fitted or top-dose-only effect, or another doubt; inactive = no such curve, though single readings can be large or run the other way;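 also: plate controls were no enzyme wells and a reference inhibitor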
VP16 counter – VP16 counterscreen qHTS for inhibitors of ROR gamma transcriptional activity | Drosophila S2 Gal4-VP16 UAS-luciferase, luminescence, 20 h | Potency, µM (highest dose often 53.6 µM), without a hit: at the top dose activity, negative = inhibition, actives largely listed as inhibitors | hit rate 3.5% among 310,000 | AID 2546, 2010;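 also: Gal4-VP16 expression switched on by copper sulfate through the metallothionein promoter; nearly all actives have a fitted effect of over 50% in size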
Sfp inh – qHTS Assay for Inhibitors of Bacillus subtilis Sfp phosphopantetheinyl transferase (PPTase); 4'-phosphopantetheinyl transferase ffp (Bacillus subtilis), Q9F4F7; Biochemical Sfp PPTase activity, qHTS; Potency, µM, for the others: largest response in the series, negative = inhibition, most hits filed as inhibitors; hit rate 3.5% among 310,000; AID 1490, 2009;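 also: the enzyme is Sfp with the accession as filed and its product quenches rhodamine fluorescence; 0% = enzyme reaction without inhibitor and -100% = no enzyme wells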
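With Hepes-Na pH 7.6 buffer containing 10 mM MgCl2, Sfp (15 nM) modified BHQ-2-YbbR (12.5 uM) using rhodamine-CoA (5 uM). Two reads 30 minutes apart at 525/598 nm yielded each well's rate.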
PLK1 PBD block – qHTS for Inhibitors of PLK1-PDB (polo-like kinase 1 - polo-box domain): Primary Screen; Plk1 PBD binding of FITC phosphopeptide, fluorescence polarization; Potency, µM, for inactives: max response, negative = inhibition, hits mostly inhibitors; hit rate 2.8% among 360,000; AID 720504, 2013; also: series mostly up to about 57 µM; nearly all actives have a fitted effect of over 65% in size
Target sequence (P53350 whole entry, looked up, the tested form may be a part): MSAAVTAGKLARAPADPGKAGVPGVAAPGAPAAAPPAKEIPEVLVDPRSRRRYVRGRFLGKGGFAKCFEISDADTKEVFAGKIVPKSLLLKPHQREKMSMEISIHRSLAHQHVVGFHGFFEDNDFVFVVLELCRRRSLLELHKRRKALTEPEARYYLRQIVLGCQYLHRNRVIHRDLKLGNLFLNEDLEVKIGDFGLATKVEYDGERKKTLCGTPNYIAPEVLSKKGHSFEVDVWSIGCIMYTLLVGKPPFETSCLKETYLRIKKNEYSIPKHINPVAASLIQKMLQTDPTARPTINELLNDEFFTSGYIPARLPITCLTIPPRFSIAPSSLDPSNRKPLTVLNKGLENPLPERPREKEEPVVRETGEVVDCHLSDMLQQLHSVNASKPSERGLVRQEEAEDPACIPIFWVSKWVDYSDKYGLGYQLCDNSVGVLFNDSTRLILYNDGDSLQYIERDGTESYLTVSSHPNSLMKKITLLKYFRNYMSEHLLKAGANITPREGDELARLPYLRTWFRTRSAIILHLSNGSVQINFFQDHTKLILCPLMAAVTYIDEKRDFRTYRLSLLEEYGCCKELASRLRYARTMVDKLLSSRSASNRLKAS
Active calls of the source: *; ? = inconclusive; . = no result shown; [ ] = another dose, or the depositor's remark. The list is not random: actives were taken first. Their share in the collection is about 12%. Unless noted, calls follow the shape of the dose curve; as a rule, active = well fitted curve in the direction sought with a large enough effect; inconclusive = small, poorly fitted or top-dose-only effect, or another doubt; inactive = no such curve, though single readings can be large; an effect the other way counts as inactive or inconclusive. Unless noted, % is scaled to controls: 0 for no effect and ±100 for the full control effect; potency is read from the fitted curve at half-maximal effect.

SMILES | RORgamma inh | ALDH1A1 block | VP16 counter | Sfp inh | PLK1 PBD block
O=C(C1CCCN(Cc2cccc(Cl)c2)C1)N1CCCCC1 (stereo not given) | 15% | . | 8% | ? | 19µM*
COc1ccc(NC(=O)Cc2ccc(Cl)c(Cl)c2)cn1 | 32% | 0% | -7% | 8% | -14%
C#CCOc1ccc(/C=C2/C(=O)NN(c3ccc(F)cc3)C2=O)cc1OC | 13% | . | 5% | -20% | 12µM*
O=C1N/C(=C/c2ccc(N3CCCC3)cc2)C(=O)N1c1ccccc1 | 3% | -9% | -13% | 11% | 11%
COc1ccccc1CNC(=O)C(C)n1nc(C)n2c(cc3occc32)c1=O (stereo not given) | 16% | . | -6% | 31% | 27µM*
S=c1[nH]nc(C2CCCCC2)n1/N=C/c1ccc(Br)s1 | 1.1µM* | -8% | 4µM* | 21% | -16%
Cc1ccc(NC(=O)CSc2nnc(NC3CC3)s2)cc1S(=O)(=O)N1CCOCC1 | . | . | . | . | 1%
COc1ccc(C2=NN(C(=O)CSc3nc4ncc(Cl)cc4[nH]3)C(c3ccco3)C2)cc1 (stereo not given) | -33% | ? | -4% | -8% | -14%
CN(Cc1cccs1)c1ncnc2sccc12 | -14% | -6% | 1.3µM* | 79µM* | -6%
CCCCc1ccc(-c2ccc(Br)cc2)nc1 | -12% | -5% | -15% | -29% | 1%
O=c1c2c(-c3cccc([N+](=O)[O-])c3)ccnc2[nH]n1-c1ccccc1 | -4% | . | 3% | 5% | -11%
Cc1ccc(OCc2cc(C(=O)N(C)Cc3cnc4ccccn34)no2)cc1C | -27% | . | ? | 3% | 21µM*
O=C1c2cccc3cccc(c23)C(=O)N1OS(=O)(=O)c1ccccc1 | -20% | ? | -11% | -9% | -5%
Cc1[nH]c2ccccc2c1/C=N/NC(=S)NC(C)C | 2.5µM* | -1% | 7.1µM* | ? | -9%
CC(=O)N1CCC2(CC1)C/C(=N\NC(=S)Nc1ccccc1F)c1cc(O)ccc1O2 | 13µM* | ? | -5% | -26% | ?
CS(=O)(=O)NC(=O)CCC/C=C\C[C@H]1C(=O)C[C@@H](O)[C@@H]1/C=C/[C@@H](O)COc1ccccc1 | ? | . | -11% | -18% | .
Cc1nc2c(ccc3nc(NC(=O)c4ccc5c(c4)OCCO5)sc32)s1 | 0.2µM* | ? | 0.089µM* | ? | -7%
CC(C)(C)C1CCC(=NNC(=O)C(=O)NCc2cccnc2)CC1 (stereo not given) | -20% | 14% | -3% | 19% | -22%
CS(=O)(=O)N(Cc1ccc(C(=O)NN=C2CCCCCC2)cc1)c1ccccc1 | -17% | 16µM* | ? | -10% | -7%
COc1ccc(C(=O)N2CCN(Cc3ccccc3)CC2)cc1[N+](=O)[O-] | 33% | . | -1% | 9% | -16%
COc1ccc(C(=O)NC(=S)SCC(=O)O)cc1 | -1% | . | -2% | 50µM* | 19µM*
FC(F)(F)c1ccccc1-c1cncnc1NCc1cccs1 | 10% | ? | -1% | -3% | .
Cc1cc(C)cc(C(O)c2ncc(-c3ccc(F)cc3)[nH]2)c1 (stereo not given) | . | . | . | . | 3%
COC(=O)/C=C1\S/C(=N/NC(=O)c2ccc(OC)cc2)NC1=O | -26% | ? | -8% | 10% | 19µM*
COc1cc2ccc(=O)oc2cc1O | 11% | ? | -20% | 4% | 5%
Cc1ccc(-c2csc(NC(=O)c3ccccc3F)c2C(=O)O)cc1 | 2% | . | 9% | 14% | ?
Cc1ccc2nc(SCc3cn4cccnc4n3)[nH]c2c1 | ? | -2% | 4% | 4% | 27µM*
COc1ccc(/C=C/c2cc(=O)c3cc(Cl)ccc3o2)cc1 | 36% | 13% | -6% | 50µM* | -6%
